From PubChem
The list is not random: actives were taken first. Their share in the collection is about 12%.
USP8 inh: inhibitors of human USP8 deubiquitinase; Ubiquitin carboxyl-terminal hydrolase 8 (Homo sapiens), P40818; purified USP8, Ub-rhodamine cleavage fluorescence, 30 min; inhibition, % at 20 µM; actives 4.2% (n = 47,000); AID 1645853, 2021
Target sequence (P40818 whole entry, looked up): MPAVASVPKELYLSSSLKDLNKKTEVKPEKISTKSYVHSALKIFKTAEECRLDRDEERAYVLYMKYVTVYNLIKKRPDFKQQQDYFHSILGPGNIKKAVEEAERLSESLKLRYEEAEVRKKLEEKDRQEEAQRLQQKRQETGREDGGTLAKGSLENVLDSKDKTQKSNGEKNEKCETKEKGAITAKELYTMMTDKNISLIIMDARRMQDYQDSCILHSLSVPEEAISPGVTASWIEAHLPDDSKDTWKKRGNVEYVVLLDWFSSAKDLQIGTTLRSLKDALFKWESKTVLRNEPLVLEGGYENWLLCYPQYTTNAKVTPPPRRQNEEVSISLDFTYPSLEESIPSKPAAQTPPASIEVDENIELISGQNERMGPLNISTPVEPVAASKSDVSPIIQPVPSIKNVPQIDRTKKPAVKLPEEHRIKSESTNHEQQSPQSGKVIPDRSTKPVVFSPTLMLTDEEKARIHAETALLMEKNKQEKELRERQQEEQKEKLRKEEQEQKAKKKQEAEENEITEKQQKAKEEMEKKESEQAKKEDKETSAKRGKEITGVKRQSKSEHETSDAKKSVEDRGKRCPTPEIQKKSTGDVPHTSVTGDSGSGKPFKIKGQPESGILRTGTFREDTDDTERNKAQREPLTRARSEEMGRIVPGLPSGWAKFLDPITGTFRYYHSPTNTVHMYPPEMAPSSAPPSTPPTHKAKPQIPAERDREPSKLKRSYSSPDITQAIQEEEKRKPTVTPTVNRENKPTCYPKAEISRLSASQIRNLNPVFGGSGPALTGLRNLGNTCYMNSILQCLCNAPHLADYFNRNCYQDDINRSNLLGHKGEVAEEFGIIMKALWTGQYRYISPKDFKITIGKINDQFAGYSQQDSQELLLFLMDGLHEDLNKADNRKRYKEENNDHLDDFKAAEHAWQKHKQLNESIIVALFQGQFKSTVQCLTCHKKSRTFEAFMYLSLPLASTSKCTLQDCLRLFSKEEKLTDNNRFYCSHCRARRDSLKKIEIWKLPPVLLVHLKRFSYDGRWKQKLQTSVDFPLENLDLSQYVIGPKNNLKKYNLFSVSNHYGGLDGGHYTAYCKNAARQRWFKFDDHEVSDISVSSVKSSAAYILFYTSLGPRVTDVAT
USP17 block: inhibitors of human USP17 deubiquitinase | AID 1645855, 2021 | Ubiquitin carboxyl-terminal hydrolase 17-like protein 5 (Homo sapiens), A8MUK1 | purified USP17, Ub-rhodamine cleavage fluorescence, 3 h | actives 6.5% (n = 47,000) | inhibition, % at 50 µM
USP30 block: inhibitors of human USP30 deubiquitinase. purified USP30, Ub-rhodamine cleavage fluorescence. Ubiquitin carboxyl-terminal hydrolase 30 (Homo sapiens), Q70CQ3. actives 5.3% (n = 47,000). inhibition, % at 25 µM
Hits are given with their value; n = inactive; x = no result shown. Cut-off read from the data, not from the text of the source: active = inhibition above about 30%; inactive = the rest.

SMILES	USP8 inh	USP17 block	USP30 block
Cc1cccc(CSCCNC(=O)CN2C(=O)c3cccc4cccc2c34)c1	n	40.9	n
O=C1NCCCCCN1C(=O)c1ccccc1	n	n	n
COC(=O)c1ccc(NC(=O)CN2C(=O)C(=O)c3ccccc32)cc1	n	n	x
COc1ccccc1NC(=O)Cn1cc(C(=O)c2ccc(C)cc2)c(=O)c2cc(Cl)ccc21	n	61	n
O=C1c2c(O)cccc2C2(Oc3cccc4cccc(c34)O2)C2OC12 (stereo unspecified)	84	98	33
COc1ccc(S(=O)(=O)N2CCc3ccccc32)cc1C(=O)Nc1ccc2[nH]c(=O)[nH]c2c1	73.3	n	87.4
CC1CN(Cc2ccccc2)c2nc3c(c(=O)n(CCN4CCCCC4)c(=O)n3C)n2C1 (stereo unspecified)	n	n	n
O=C(NCc1ccc2c(c1)OCO2)c1cn(-c2cccc(F)c2)nn1	n	n	n
C[C@@H]1CCC2[C@](C)(CO)[C@@H](O)CC[C@]2(C)[C@@]12CCC1(COC(=O)C1)O2 (stereo partly specified)	n	n	n
Cn1c(=O)c(C(=O)N2CCN(c3ccc(Cl)cc3)CC2)nc2cccnc21	n	n	n
COc1ccc2c(c1)OC1(CCN(C(=O)c3cc4ccc(Cl)cc4[nH]3)CC1)CC2=O	n	n	n
CCn1c(=O)c2ccccc2n(Cc2nc(-c3ccccc3OC)no2)c1=O	n	56	n
Cc1ccc(CNc2nnc(C)c(=O)[nH]2)cc1	n	n	n
Nc1ccc([N+](=O)[O-])cc1NC(=O)CSc1ccc2ccccc2c1	41	n	n
C[C@@H]1CCC2[C@](C)(COC=O)[C@@H](OC=O)CC[C@]2(C)[C@@]12CCC(CCOC=O)(COC=O)O2 (stereo partly specified)	n	n	n
O=c1ccc(-c2nnc3c4ccccc4c(Cc4ccccc4)nn23)n[nH]1	59.3	n	n
O=C(c1ccc(F)cc1)N1CCN(Cc2nnnn2-c2cccc(F)c2)CC1	n	n	n
COc1cccc(NC(=O)c2nn(-c3cccc(F)c3)c(OC)cc2=O)c1	n	n	n
CCOC(=O)Cc1ccc(NC(=O)Nc2ccc3snnc3c2)cc1	n	n	n
COc1ccc2c(C)c(CCC(=O)N3CCN(c4ccccc4F)CC3)c(=O)oc2c1	n	n	n
CCc1cccc(NC(=O)C2Oc3ccccc3NC2=O)c1 (stereo unspecified)	n	n	n
CC(C)c1nc2sc3c(NCCCN4CCOCC4)ncnc3c2c2c1CCC2	n	n	n
Cc1ccccc1NC(=O)Cn1cnc2c(c(C)c(C)n2-c2ccccc2)c1=O	n	n	n
CSc1cccc(NC(=O)C2C3C=CC4(O3)C2C(=O)N(C2CCCCC2)C4C(=O)NC2CCCCC2)c1 (stereo unspecified)	n	n	n
O=C1N[C@@H]2CCN(C(=O)CN3CCCC3=O)C[C@@H]2C/C=C/CCOc2ccccc21	n	n	n
SMILES	USP8 inh	USP17 block	USP30 block
COc1ccccc1NC(=O)C1CCCN(S(=O)(=O)Cc2ccccc2)C1 (stereo unspecified)	n	n	n
O=c1c2ccccc2nc(CSc2nc3ccc4[nH]snc4c3n2)n1-c1ccccc1	n	51	37
CS(=O)(=O)c1cccnc1C1CCCN(C(=O)c2cccc(F)c2)C1 (stereo unspecified)	n	n	n
Cn1c(CCNC(=O)c2ccco2)nc2cc([N+](=O)[O-])ccc21	n	n	n
CCCc1nc2cccnc2n1C1CCN(C(=O)c2ccc(OC)cc2)C1 (stereo unspecified)	n	n	n
Cc1cccc(N(CC(=O)NCC2CCCO2)C(=O)CCC(=O)Nc2nccs2)c1C (stereo unspecified)	n	n	n
COc1ccc(Nc2cc(C(=O)NCc3cccnc3)c3ccccc3n2)cc1OC	n	40	n
NC(=S)N=Nc1c(O)[nH]c2ccc(Br)cc12	n	n	33.8
NC(=O)C1CN(CC2(O)CCCCC2)CCN(C2CCOCC2)C1 (stereo unspecified)	n	n	n
Cc1ccc(S(=O)(=O)N2CCN(C(=O)CN3CCc4ccccc43)CC2)c(C)c1	n	n	n
CC(=O)N1c2ccccc2O[C@@H]2C[C@@H](NC(=O)CN3CCCCC3)[C@@H](O)[C@@H]21	n	n	n
Cc1nc(SCC(=O)NC(C)c2ccccc2)c2oc3ccccc3c2n1 (stereo unspecified)	n	37.9	n
COc1ccc(OC)c(NC(=O)c2sccc2Oc2ccc(F)cc2[N+](=O)[O-])c1	n	n	30
CN1C(=O)CCc2cc(NC(=O)c3cc4ccccc4[nH]3)ccc21	n	33	n
Cc1cnn(CC2CN(Cc3csc(-c4ccco4)n3)CCO2)c1 (stereo unspecified)	n	n	n
CC(C)CC1OC(=O)CCNC(=O)C(Cc2ccccc2)N(C)C(=O)C(C(C)C)N(C)C(=O)C(Cc2ccccc2)NC(=O)C2C(C)CCN2C1=O (stereo unspecified)	n	n	n
CC(=O)N1Cc2cccc3cccc(c23)C1	n	n	n
COc1ccc(-c2cnc(NCc3ccc(Cl)cc3)nc2)cc1	n	n	n
O=C(COC(=O)c1ccc(NS(=O)(=O)c2ccc3c(c2)OCCO3)cc1)NCc1ccc(Cl)cc1	n	n	50
O=C(Oc1ccc(-c2csnn2)cc1)C1CC1	n	x	n
O=C(NC1(O)C(=O)c2ccccc2C1=O)c1ccc(-c2csnn2)cc1	93	85	32
COc1ccc(C(=O)CCN2CCOCC2)cc1[N+](=O)[O-]	n	n	n
CN1CC(=O)N(CC(=O)N2CCN(c3ccc(F)cc3)CC2)c2ccccc2C1=O	n	n	n
CC(C)(C)C(=O)C1C2C(=O)N(Cc3ccccc3)C(=O)C2C2c3ccccc3C=CN12 (stereo unspecified)	81	56	n
Clc1ccc(-c2noc(-c3cnccn3)n2)cc1	n	n	30.6
SMILES	USP8 inh	USP17 block	USP30 block
COc1ccc(/C=C/C(=O)Nc2ccccc2C#N)cc1	n	68.2	x
CS(=O)(=O)c1ccccc1C(=O)NC1CCCc2ccccc21 (stereo unspecified)	n	n	n
COc1ccc(-n2nnnc2CNC(=O)COc2ccc3ccccc3c2)cc1	n	n	n
Cc1cccc(NC(=O)c2ccn(COc3ccc(F)cc3F)n2)c1C	n	n	n
O=C(N[C@@H]1CC[C@@H](Oc2ccccc2)[C@H](O)[C@H]1O)C1CCOCC1	n	n	n
O=C(c1cc2c(s1)CCC2)N1CCc2ccccc2C1	n	n	n
Cn1c(=O)[nH]c(=O)c2c1nc(N1CCc3ccccc3C1)n2CCSc1nnnn1-c1ccccc1	86	n	n
O=C(NCc1ccccc1)c1ccc(-c2ccc(N3CCCC3)nn2)cc1	n	66	n
Cc1ccc(C(CNC(=O)COc2ccccc2)N2CCCCC2)o1 (stereo unspecified)	n	n	n
O=C(Cn1cnc(S(=O)(=O)N2CCc3ccccc32)c1)Nc1ccccc1F	n	n	n
O=C(CSc1ccc2nnc(-c3ccc(Cl)cc3)n2n1)c1ccccc1	n	n	n
COc1ccc(C(=O)OCC(=O)NC2CCCc3ccccc32)cc1OC (stereo unspecified)	n	n	n
Cc1onc(-c2ccccc2)c1CNS(=O)(=O)c1ccc2c(c1)OCCO2	n	n	n
O=C1C(NS(=O)(=O)Cc2cc(F)cc(F)c2)CCN1c1ccccc1 (stereo unspecified)	n	47	n
